Reference: ChEMBL document CHEMBL1157539, “Thousands of chemical starting points for antimalarial lead identification” (Nature, 2010)

Assays:
Type in all cases: functional
Plasmodium falciparum [1] = test: GSK_TCMDC: Inhibition of Plasmodium falciparum 3D7 in whole red blood cells, using parasite LDH activity as an index of growth. Test compounds present at 2uM
Plasmodium falciparum [2] = test: GSK_TCMDC: Inhibition of Plasmodium falciparum Dd2 in whole red blood cells, using parasite LDH activity as an index of growth. Test compounds present at 2uM
HepG2 = test: GSK_TCMDC: Percent inhibition of human HepG2 cell line. Test compounds present at 10uM.

| Structure (SMILES) | Inhibition (Plasmodium falciparum [1]) [%] | Inhibition (Plasmodium falciparum [2]) [%] | Inhibition (HepG2) [%] |
| --- | --- | --- | --- |
| CCCCN(CCCC)/C(=N/c1cccc(Cl)c1Cl)Nc1ccc(C#N)cc1O | 89 | 69 | 4 |
| O=C(Nc1cccc(-c2ccc(-c3nc4cc(C(F)(F)F)ccc4[nH]3)cc2)c1)c1csnn1 | 98 | 93 | 23 |
| CCOC(=O)CC[C@@H](NC(=O)c1ccc(NCc2ccc3ccc4nc(C)[nH]c(=O)c4c3c2)cc1F)C(=O)N[C@@H](Cc1c[nH]c2ccccc12)C(=O)OCC | 98 | 77 | 45 |
| CN1CCN(Cc2cc3cc(NC(=O)/C=C/c4cccc(Cl)c4)ccc3s2)CC1.Cl | 100 | 72 | 54 |
| Cl.Clc1ccc(OC2CCC(Cn3ccnc3)(c3ccc(Cl)cc3Cl)CC2)c(Cl)c1 (stereo not given) | 98 | 86 | 4 |
| Cc1cc(C(=O)Nc2ccc3c(c2)CCN3C2CCN(Cc3ccc(F)cc3Cl)C2)no1 (stereo not given) | 95 | 96 | 7 |
| CN1CCN(c2ccnc3ccc(NC(=O)Nc4ccc5c(c4)CCCC5=O)cc23)CC1 | 100 | 90 | 8 |
| CCn1cc2c3c(cc(C(=O)N[C@@H](Cc4ccccc4)[C@H](O)CNCc4cccc(OC)c4)cc31)N(C)S(=O)(=O)CC2 | 99 | 97 | 0 |
| O=C(Nc1ccc(OC2CCN(Cc3ccccc3)CC2)c(Cl)c1)c1ccco1.O=C(O)C(F)(F)F | 96 | 96 | 8 |
| COc1ccnc(NCCCNCc2cn(S(=O)(=O)c3ccccc3)c3ccccc23)c1 | 99 | 18 | 57 |
| O=C(Nc1cccc(CN2CCCN(Cc3ccc(O)cc3)CC2)c1)c1ccc2ccccc2n1.O=C(O)C(F)(F)F | 90 | 22 | 13 |
| O=C(Nc1cccc(C(F)(F)F)c1)c1cc([N+](=O)[O-])cc2cn[nH]c12 | 100 | 69 | 60 |
| COc1cc(NC(=O)N2CCc3ccc(OCCN(C(C)C)C(C)C)cc32)cc(C(F)(F)F)c1.O=C(O)C(F)(F)F | 100 | 97 | 6 |
| O=C(O)C(F)(F)F.c1cc(CN2CCN(CCN3CCOCC3)CC2)cc(-c2ccc(-c3nc4ccccc4[nH]3)cc2)c1 | 100 | 100 | 23 |
| CCCCCCOc1ccc(C(=O)N[C@H]2CCN(CCCCCNC(=O)/C=C/c3ccc(Cl)c(Cl)c3)C2)cc1 | 99 | 25 | 10 |
| COc1ccccc1C(=O)C1CCCN(C(=O)c2ccccc2C(F)(F)F)C1 (stereo not given) | 91 | 84 | 0 |
| COc1cc2c(OC)cccc2cc1CNCCCCCCNCc1cc2cccc(OC)c2cc1OC.CS(=O)(=O)O | 95 | 7 | 59 |
| CCOC(=O)c1ccc(NC(=O)Nc2cccc(-c3cccc(-c4nc5cc(F)ccc5[nH]4)c3)c2)cc1 | 100 | 100 | 85 |
| Cc1ccc(C(C(=O)Nc2ccc(N3CCNCC3)c(Cl)c2)c2ccccc2)cc1 (stereo not given) | 97 | 93 | 23 |
| CC1CCCN(S(=O)(=O)c2ccc(NC(=O)c3cc(-c4ccccc4O)n[nH]3)cc2)C1 (stereo not given) | 93 | 49 | 12 |

| Structure (SMILES) | Inhibition (Plasmodium falciparum [1]) [%] | Inhibition (Plasmodium falciparum [2]) [%] | Inhibition (HepG2) [%] |
| --- | --- | --- | --- |
| CN(C)Cc1cc2c(O)c(Cc3ccccc3)ccc2o1 | 85 | 69 | 3 |
| Cc1ccc2nc(N/C(N)=N/C(=O)NC3CCCCC3)nc(C)c2c1 | 99 | 94 | 8 |
| COc1ccccc1N(C)CCNc1cc(C)nc(Nc2ccc(C)cc2)n1 | 93 | 25 | 9 |
| COc1ccc(-c2ccc(NC(=O)c3cccc(Cl)c3)cc2)cc1CN1CCN(C)CC1.O=C(O)C(F)(F)F | 90 | 33 | 42 |
| CC(C)(C)c1ccc(C(=O)NC2CCC(CCN3CCc4ccc(S(C)(=O)=O)cc4CC3)CC2)cc1C(F)(F)F (stereo not given) | 88 | 11 | 54 |
| COc1ccc(CCN(C)CCCN2CCC(NC(=O)c3cccc4c(=O)c5ccccc5[nH]c34)CC2)cc1OC.O=C(O)C(=O)O | 99 | 72 | 19 |
| NC1CCCN(Cc2cccc(-c3ccc(-c4nc5ccccc5[nH]4)s3)c2)C1.O=C(O)C(F)(F)F (stereo not given) | 98 | 88 | 21 |
| CCCN1CCC=C(c2cccc(Nc3nccc(Nc4cc(OC)ccc4C)n3)c2)C1.Cl | 88 | 35 | 15 |
| O=C(O)C(F)(F)F.Oc1ccc2[nH]c(-c3cccc(F)c3)nc2c1CNCc1ccccc1 | 92 | 55 | 29 |
| COc1ccc(-c2ccc(NC(=O)c3ccc(Cl)cc3)cc2)cc1CN1CCN(C)CC1.O=C(O)C(F)(F)F | 86 | 23 | 36 |
| CCN(CCCN1CCCCC1)c1nc(C)cc(Nc2ccc(Cl)cc2)n1 | 98 | 92 | 30 |
| CN(C)c1ccc2c(c1)Sc1cc(N(C)C)ccc1N2C(=O)CCCC(=O)[O-].[Na+] | 96 | 81 | 0 |
| Cc1cc(N2CCN(C(=O)OC(C)(C)C)CC2)ccc1N | 92 | 38 | 11 |
| CC(C)CCN1CCC(Oc2ccc(NC(=O)c3ccco3)cc2Cl)CC1.O=C(O)C(F)(F)F | 95 | 93 | 1 |
| O=C(O)C(F)(F)F.OCCN1CCN(Cc2ccc(-c3cccc(-c4nc5ccccc5[nH]4)c3)cc2)CC1 | 96 | 16 | 32 |
| Cl.NCC(=O)Nc1cccc(Nc2nccc(-c3c(-c4cccc(NC(=O)c5ccccc5)c4)nn4ccccc34)n2)c1 | 96 | 87 | 45 |
| CCCCCC(C)N/C(=N/c1cccc(Cl)c1Cl)Nc1ccc(C#N)cc1O (stereo not given) | 100 | 98 | 28 |
| Br.CC1(C)NC(N)=NC(=N)N1OCCCOc1ccccc1Cl | 96 | 94 | 64 |
| CCCN(CCC)C(=O)c1cc(C(=O)N[C@@H](Cc2ccccc2)[C@H](O)CNC2CC2)cc(N2CCCCS2(=O)=O)c1 | 100 | 98 | 0 |
| CCCCCCCN1CCC(CC(=O)Nc2ccnc3ccc(OC)cc23)C(CC)C1 (stereo not given) | 100 | 75 | 14 |

| Structure (SMILES) | Inhibition (Plasmodium falciparum [1]) [%] | Inhibition (Plasmodium falciparum [2]) [%] | Inhibition (HepG2) [%] |
| --- | --- | --- | --- |
| CC(C)CCNCc1ccc(OCc2ccccc2COc2ccc(CNCCC(C)C)cc2I)c(I)c1.Cl | 100 | 78 | 99 |
| Fc1cccc(COc2ccc(Nc3ncnc4sc(C#C[C@H]5CC[C@H](CNCC(F)(F)F)N5)cc34)cc2Cl)c1 | 100 | 51 | 10 |
| CN(C)CC1CCCN1Cc1ccccc1-c1cnn(C)c(=O)c1Oc1cccc(C#N)c1.O=C(O)C(F)(F)F (stereo not given) | 92 | 15 | 26 |
| CCc1ccccc1N1CCN(CCCC(=O)c2ccc(NC(=O)c3ccc(Cl)cc3)cc2)CC1 | 90 | 4 | 17 |
| CCc1ccccc1N=C1c2c(cccc2[N+](=O)[O-])C(=O)C1C(C)=O (stereo not given) | 99 | 96 | 0 |
| COCCNCc1cccc(-c2ccc3c(Nc4ccc(Oc5cccnc5)cc4)ccnc3c2)c1 | 100 | 99 | 58 |
| Cc1cc(F)ccc1-c1nc(N(C)CCN(C)C(=O)N(C)c2ccccc2)nc2c1ccc(=O)n2-c1c(F)cccc1F.O=C(O)C(F)(F)F | 87 | 77 | 0 |
| N#Cc1ccc(N2CCN(Cc3ccc(-c4cccc(-c5nc6ccccc6[nH]5)c4)cc3)CC2)nc1.O=C(O)C(F)(F)F | 95 | 29 | 33 |
| CNC(=O)Cc1ccc(C(=O)Nc2cccc(-c3ccc(-c4nc5cccc(C)c5[nH]4)s3)c2)cc1 | 91 | 25 | 66 |
| CCC1CN2CCc3c([nH]c4ccccc34)C2CC1CC1=NCCc2c1[nH]c1ccccc21.Cl (stereo not given) | 100 | 47 | 20 |
| O=C(CNC1CCCCC1)Nc1cccc(C(=O)Nc2cccc(C(F)(F)F)c2)c1.O=C(O)C(=O)O | 93 | 80 | 17 |
| COc1ccc(NC(=O)c2cc(-c3ccc(NC(C)=O)cc3)cnc2N)cc1 | 98 | 5 | 10 |
| Cl.c1ccc(Cn2nnnc2-c2cccc(Nc3ccnc4cc(-c5nccs5)ccc34)c2)cc1 | 87 | 46 | 51 |
| Br.CCCCCCCCn1c2c(c(=N)c3c1CCC3)CCCC2 | 100 | 100 | 57 |
| NC(=O)COc1cccc2c1CCN(CCN1CCC(NC(=O)c3ccc(-c4ccc(Cl)cc4)cc3)CC1)C2 | 92 | 6 | 44 |
| Cn1cncc1CNCc1ccc(-c2cccc(-c3nc4ccccc4[nH]3)c2)cc1.O=C(O)C(F)(F)F | 100 | 92 | 19 |
| Oc1ccc2[nH]c(-c3ccc(OC(F)(F)F)cc3)nc2c1CNC1CCCC1 | 99 | 97 | 32 |
| O=C(Nc1cccc(C(F)(F)F)c1)Nc1ccc(F)c([N+](=O)[O-])c1 | 100 | 100 | 43 |
| COc1cccc(CNC[C@@H](O)[C@H](Cc2ccccc2)NC(=O)c2cc(C3CCCC3)cc(N3CCCCS3(=O)=O)c2)c1.Cl | 96 | 83 | 7 |
| Nc1c(Cl)cc(C(O)CNCCCCCOCCc2ccccc2)cc1C(F)(F)F (stereo not given) | 99 | 96 | 3 |
